High-throughput results deposited in PubChem BioAssay by several laboratories.
A selection: hits, their analogues and other compounds. The true share with any hit is near 2.5%.
UBC13 inh – UBC13 polyubiquitin chain formation inhibitors, primary screen, biochemical, TR-FRET, uHTS; Ubiquitin-conjugating enzyme E2 N (Homo sapiens), P61088; inhibition, % at 20 µM; 330,000 tested, 0.47% active; in the data active means inhibition above about 45%, passing the limit was not always enough
MEKK2 WT-MEK5 – modulators of MEK5 binding to wildtype MEKK2, primary screen, biochemical, multiplex bead flow cytometry, Alexa488-MEK5; Mitogen-activated protein kinase kinase kinase 2 (Homo sapiens), Q9Y2U5; Alexa488-MEK5 binding to MEKK2 WT; actives lie on both sides; binding response (% of control), % at 10 µM; 290,000 tested, 1.1% active; AID 1531, 2009; in the data active means binding response below about 67% or above about 130%
MEKK2mut PB1 HTS – MEK5 binding signal on mutant MEKK2 PB1, primary screen, biochemical, multiplex bead flow cytometry, Alexa488-MEK5; percent response, % at 10 µM; Alexa488-MEK5 binding to MEKK2 mutant; 290,000 tested, 0.35% active; in the data active means percent response above about 24%, passing the limit was not always enough
Rce1 inh – yeast Rce1p protease inhibitors, primary screen, biochemical, fluorescence, cell-free homogeneous; CAAX prenyl protease 2 (Saccharomyces cerevisiae (strain ATCC 204508 / S288c)), Q03530; yeast membranes, quenched prenylated peptide cleavage fluorescence; calls only; 290,000 tested, 0.27% active;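 active means fall in fluorescence gain of 50% or more versus controls, with final raw signal at or below 3038400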;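 further: plate controls were neutral control wells for no effect and wells lacking membranes for full effect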
MEKK3 PB1 HTS – modulators of MEKK3-MEK5 PB1 binding, primary screen, biochemical, wildtype MEKK3, multiplex bead flow cytometry, Alexa488-MEK5; Mitogen-activated protein kinase kinase kinase 3 (Homo sapiens), Q99759; 290,000 tested, 1.4% active; binding response (% of control), % at 10 µM; bead-based flow cytometry, Alexa488-MEK5 binding to MEKK3; actives lie on both sides; 0 = blocked by unlabeled MEK5, 100 = vehicle;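 active means binding response more than 3 SD above or below the average of its plate-row segment, actives on both sides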;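 further: Alexa488 bead fluorescence after subtracting the streptavidin-only scavenger bead signal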
Target sequence (Q99759 whole entry, looked up): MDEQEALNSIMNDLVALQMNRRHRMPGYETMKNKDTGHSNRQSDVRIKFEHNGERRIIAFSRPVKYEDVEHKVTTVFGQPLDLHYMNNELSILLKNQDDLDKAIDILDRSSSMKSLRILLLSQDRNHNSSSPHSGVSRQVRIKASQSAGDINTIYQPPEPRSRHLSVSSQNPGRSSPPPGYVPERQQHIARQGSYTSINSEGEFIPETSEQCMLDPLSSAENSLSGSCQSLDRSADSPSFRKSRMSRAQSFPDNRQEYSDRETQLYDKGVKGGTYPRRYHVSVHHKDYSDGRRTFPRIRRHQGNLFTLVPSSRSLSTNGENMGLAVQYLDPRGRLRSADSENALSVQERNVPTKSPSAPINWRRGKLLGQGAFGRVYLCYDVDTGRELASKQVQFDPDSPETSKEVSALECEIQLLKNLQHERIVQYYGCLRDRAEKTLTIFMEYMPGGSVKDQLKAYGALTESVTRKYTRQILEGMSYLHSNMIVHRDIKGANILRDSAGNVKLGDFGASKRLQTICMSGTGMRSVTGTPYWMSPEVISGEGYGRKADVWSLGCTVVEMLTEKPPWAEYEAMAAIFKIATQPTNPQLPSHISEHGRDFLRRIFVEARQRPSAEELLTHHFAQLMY
MEKK2wt confirm – modulators of MEK5 binding to wildtype MEKK2, confirmation, biochemical, single concentration, multiplex bead flow cytometry; 5,900 tested, 2.4% active; shares compounds with MEKK3 PB1 HTS; binding response (% of control), % at 10 µM; Alexa488-MEK5 binding to MEKK2 WT; actives lie on both sides; in the data active means binding response below about 16% or above about 210%; inactive means in between
MEKK2mut-MEK5 – mutant MEKK2 PB1-MEK5 binding signal retest – biochemical, single concentration, multiplex bead flow cytometry, confirmation; shares compounds with MEKK3 PB1 HTS; 5,900 tested, 2% active; AID 1893, 2009; percent response, % at 10 µM; Alexa488-MEK5 binding to MEKK2 mutant; in the data active means percent response mostly above about 71%, no sharp cut-off; inactive means mostly below about 38%;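 further: higher means compound restores mutant binding toward wildtype level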
MEKK3-MEK5 inh – MEKK3 wild-type PB1 binding to MEK5, inhibitors, confirmation, biochemical, bead multiplex flow cytometry, single concentration, wildtype | shares compounds with MEKK3 PB1 HTS | Alexa488-MEK5 binding to MEKK3; hits give low values | binding response (% of control), % at 10 µM | 5,900 tested, 1.8% active | AID 1894, 2009;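 active means binding response below 72% of control, or above a set upper limit, though filed actives all read lower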;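 further: 100% = DMSO only wells and 0% = binding blocked by excess unlabeled MEK5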
Active calls of the source: *; i = inactive; . = no result given; [ ] = remark or other dose.

SMILES	UBC13 inh	MEKK2 WT-MEK5	MEKK2mut PB1 HTS	Rce1 inh	MEKK3 PB1 HTS	MEKK2wt confirm	MEKK2mut-MEK5	MEKK3-MEK5 inh
c1ccc2c(CN3CCCCCCC3)c[nH]c2c1	-1.6	.	.	i	.	.	.	.
COc1cc(CNCCc2ccc3c(c2)OCO3)cc(OC)c1OC	-2.0	60.0	-13.0	i	47.0*[inhibitor]	104.0	-1.0	103.0
O=S(=O)(c1ccc(Cl)cc1)N1CCCCC1c1cccnc1 (stereo unspecified)	3.4	117.0	1.0	i	130.0*	98.0	-1.0	103.0
Cc1cccc2c1=NC(=O)/C(=C/c1c(O)[nH]c(=O)[nH]c1=O)C=2	-17.5	101.0	-1.0	i	147.0*	97.0	-7.0	96.0
COC(=O)c1ccc(CC(C(=O)c2ccccc2)N(C)C)cc1 (stereo unspecified)	1.4	103.0	3.0	i	104.0	.	.	.
COc1ccc(CC(C)NCCC(c2ccccc2)c2ccccc2)cc1 (stereo unspecified)	30.2	171.0*	28.0*	i	111.0	120.0	8.0	103.0
Cc1nc2c(-c3ccccc3)c(C)nn2c(C)c1CCC(=O)N1CCC2(CC1)OCCO2	-12.5	101.0	-29.0	i	44.0*[inhibitor]	106.0	0.0	100.0
c1ccc2c(CN3CCN(C4CCCCC4)CC3)c[nH]c2c1	2.8	168.0*	44.0*	i	114.0	167.0	50.0	105.0
CC(C)OP(=O)(OC(C)C)C(O)c1ccc(Br)cc1 (stereo unspecified)	10.6	108.0	-1.0	i	149.0*	105.0	2.0	104.0
Cc1cc(/C=C2\C(=O)NC(=O)N(c3ccc(Br)cc3)C2=O)c(C)n1-c1cc(C(=O)O)cc(C(=O)O)c1	-7.4	100.0	0.0	i	98.0	.	.	.
O=C1N(c2nncs2)CCN1[N+](=O)[O-]	5.1	94.0	9.0	i	111.0	.	.	.
O=S(=O)(c1ccc(F)cc1)N1CCCCC1c1cccnc1 (stereo unspecified)	-3.3	105.0	2.0	i	112.0	.	.	.
c1ccc2nc(OCCN3CC3)ccc2c1	4.4	181.0*	32.0*	i	108.0	135.0	15.0	103.0
Cc1cc(C(=O)C[N+]23CCN(CC2)CC3)c(C)n1-c1ccc(Br)cc1	3.3	158.0*	12.0	i	146.0*	120.0	15.0	106.0
CC[n+]1c(/C=C/N(C)c2ccccc2)sc2ccc(Cl)cc21	-6.4	54.0*[inhibitor]	-14.0	i	83.0	72.0	-9.0	88.0
CC(C)OP(=O)(OC(C)C)C(O)c1ccccc1F (stereo unspecified)	-13.8	105.0	15.0	i	100.0	.	.	.
CC(=NC(C)c1ccccc1)c1c(O)[nH]c(=O)[nH]c1=O (stereo unspecified)	12.4	107.0	4.0	i	105.0	.	.	.
Cc1[nH]c2ccc(OC(F)(F)F)cc2c1CCNCc1cccc([N+](=O)[O-])c1	21.3	148.0*	25.0*	i	108.0	170.0	45.0	104.0
Cc1ccc(C(=O)O)cc1N=Nc1c(O)[nH]c(=O)[nH]c1=O	-12.2	105.0	3.0	i	106.0	.	.	.
COC(=O)C1=CO[C@@H](C)[C@@H]2CN(CCc3c[nH]c4ccccc34)CC[C@H]12	3.6	112.0	4.0	i	103.0	.	.	.
